“And” between values parts separate entries of the source, which are not always exact repeats. Identical values can stand only once. The source made the active and inactive calls. No stated cut-off is given here; in the data, active means parasite load remaining mostly below about 12% (no sharp cut-off); inactive means mostly above about 10%. Numbered stars: 1 amine (or outer) side, 2 acyl side, 3 side chain; on linkers, the order of the positions; unused ones are H or OH. Bridge positions count the residues as written; N and C are the ends. Square brackets hold non-standard residues; d marks the D form. Peptide text beside a SMILES is read from it. * marks the point of attachment. Heptanoyl(6-Me) = CC(C)CCCCC(=O)*; X3 = CC(C)C(CN[*:1])C(=O)[*:2]; Dab = NCC[CH](N)C(=O)O
Assay: liver-stage malaria parasite growth inhibition, primary screen, cell-based, HepG2, luciferase luminescence, HepG2 viability (AID 624349);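 further: 100% = mean of DMSO negative control wells on the same plate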
Settings: P. berghei liver stage in HepG2, luciferase luminescence, concentration not given here; parasite load remaining: stronger effect = lower value; viability: measured here: HepG2 viability without parasites

Compound	parasite load remaining	viability
COc1cc2ncnc(N3CCN(C(=O)Nc4ccc(Oc5ccccc5)cc4)CC3)c2cc1OC	27.2% (inactive)	89.5%
CC(C)n1cnc2c(NCc3ccccc3O)nc(NCCCO)nc21	37.8% (inactive)	118%
COC1[C@@H](OC)C[C@H](C)[C@@H](OC)C2=CC(=O)C=C(NC(=O)/C(C)=C/C=C\C(OC)[C@@H](OC(N)=O)/C(C)=C/[C@@H]1C)C2=O (some centres undefined)	25.3% (inactive)	84.1%
Nc1c(O)cccc1C(=O)CC(N)C(=O)O (centres undefined)	62.4% (inactive)	73.1%
O=c1[nH]c(O)c2c1c1c3ccccc3nc1n1cncc21	34.3% (inactive)	93.6%
Cn1cnc2cc3c(Nc4cccc(Br)c4)ncnc3cc21	14.5% (inactive)	165%
O=C(Nc1cccc(Nc2cc(Nc3cccc(C(F)(F)F)c3)ncn2)c1)C1CC1	48.9% (inactive)	163%
COc1cc2ncnc(Nc3ccc(OCc4ccccc4)cc3)c2cc1OC	51.2% (inactive)	119%
O=Nc1c(-c2c(O)[nH]c3ccc(I)cc23)[nH]c2ccccc12	33.7% (inactive)	156%
CC(=O)O/N=C1\C(c2c(O)[nH]c3cc(Br)ccc23)=Nc2ccccc21	14.7% (inactive)	97.9%
Cc1nc(N)sc1-c1ccnc(Nc2cccc([N+](=O)[O-])c2)n1	60.6% (inactive)	87.6%
Cn1sc(=O)n(Cc2ccccc2)c1=O	33% (inactive)	94.4%
O=C1NC(=O)c2c1c1c3ccccc3[nH]c1c1[nH]c3cc(Br)ccc3c21	60.6% (inactive)	160%
Ic1cccc(CSc2nnc(-c3ccncc3)o2)c1	20.8% (inactive)	98.7%
Cc1nc(-c2ccccc2)c(-c2ccncc2)o1	46.9% (inactive)	64.2%
CC(C)C(CO)Nc1nc(Nc2cccc(Cl)c2)c2ncn(C(C)C)c2n1 (centres undefined)	30.5% (inactive)	63.2%
COc1cc2ncn(-c3cc(OCc4ccc(S(C)(=O)=O)cc4)c(C(N)=O)s3)c2cc1OC	30% (inactive)	67.4%
COc1ccc(-c2cnc3c(-c4ccsc4)cnn3c2)cc1	16.9% (inactive)	67.4%
O=C(Nc1ccc(Cl)cc1)c1ccccc1NCc1ccncc1	39.8% (inactive)	69%
NCCNc1ncc(C(N)=O)c(Nc2cccc(C(F)(F)F)c2)n1	37.1% (inactive)	76.9%
COc1cc2ncnc(Nc3cccc(O)c3)c2cc1OC	52.5% (inactive)	68.3%

Compound	parasite load remaining	viability
CCc1[nH]c(-c2ccc(OC)cc2)nc1-c1ccncc1	30.1% (inactive)	82.4%
O=C(O)c1ccc2c3c1cccc3c(=O)n1c3ccccc3nc21	44% (inactive)	75.2%
O=C1NC(=O)C(c2cn(CCCn3ccnc3)c3ccccc23)=C1Nc1ccccc1	35% (inactive)	61.8%
O=C(Nc1ccncc1)Nc1c(Cl)cc(Cl)cc1Cl	41.9% (inactive)	65.2%
Cc1cc(C=C2C(=O)C=CC2=O)cc(C)c1O	28.7% (inactive)	70.7%
Cc1cc(Nc2nc(-c3ccccc3)nc3ccccc23)n[nH]1	33.3% (inactive)	117%
O=C1Nc2ccc(Cl)cc2/C1=C/c1cc(Cl)c(O)c(Cl)c1	28.5% (inactive)	82.4%
O=c1c(-c2ccc(F)cc2)c(-c2ccncc2)[nH]n1-c1ccc(Cl)cc1	36.4% (inactive)	68.5%
Cn1nc2c3c(cccc31)C(=O)c1ccccc1-2	28.1% (inactive)	83.8%
CO[C@H]1C[C@@H]2CC[C@@H](C)[C@@](O)(O2)C(=O)C(=O)N2CCCC[C@H]2C(=O)O[C@H](C(C)C[C@H]2CC[C@@H](O)[C@H](OC)C2)CC(=O)[C@H](C)/C=C(\C)[C@@H](O)[C@@H](OC)C(=O)[C@H](C)C[C@H](C)/C=C/C=C/C=C/1C (some centres undefined)	45.4% (inactive)	63.2%
N#Cc1c(-c2ccccc2)cc(-c2cc(Br)ccc2O)[nH]c1=O	30.2% (inactive)	75.4%
CCN(CC)CCNC(=O)c1c(C)[nH]c(/C=C2\C(=O)Nc3ccc(Cl)cc32)c1C	49.7% (inactive)	69.1%
COc1cc(Nc2ncc3ccn(-c4cccc(CCC#N)c4)c3n2)cc(OC)c1OC	50.6% (inactive)	164%
Cc1cncc2cccc(S(=O)(=O)N3CCCN(C(=O)CN)C[C@H]3C)c12	43.2% (inactive)	68.1%
NCCCn1cc(C2=C(c3c[nH]c4ccccc34)C(=O)NC2=O)c2ccccc21	53.3% (inactive)	148%
O=c1[nH][nH]c2nnc(-c3c(-c4ccccc4)nn4ccccc34)cc12	41.8% (inactive)	101%
NC(=O)Nc1cc(-c2ccccc2)sc1C(N)=O	74.4% (inactive)	163%
Cc1ncc2ccccc2c1C#N	44.1% (inactive)	86.2%
CSc1nc(-c2ccnc(NC(C)c3ccccc3)c2)c(-c2ccc(F)cc2)[nH]1 (centres undefined)	53.6% (inactive)	77.8%
Nc1nc(Nc2ccc(S(N)(=O)=O)cc2)nn1C(=S)Nc1c(F)cccc1F	8.25% (active)	93.1%
c1ccc(-c2cnc(Nc3ccc(OCCN4CCCC4)cc3)s2)cc1	46.3% (inactive)	100%

Compound	parasite load remaining	viability
CNc1cc2c(Nc3cccc(Br)c3)ncnc2cn1	49.2% (inactive)	157%
N#Cc1cnc2cnc(NCc3cccnc3)cc2c1NC1CCCCCC1	36% (inactive)	65.1%
Cn1cc(/C=C2\C(=O)Nc3ccc(S(N)(=O)=O)cc32)c2ccccc21	59.7% (inactive)	106%
CC#CC(=O)Nc1cc2c(Nc3ccc(F)c(Cl)c3)ncnc2cn1	50.6% (inactive)	159%
COC1C=CC23c4cc5c(cc4CN(C[C@H]2O)[C@@H]3C1)OCO5 (some centres undefined)	2.19% (inactive)	98.9%
CC(C)CCCCC(=O)NC(CCN)C(=O)NC(C(=O)NC(CCN)C(=O)NC1CCNC(=O)C(C(C)O)NC(=O)C(CCN)NC(=O)C(CCN)NC(=O)C(C(C)C)CNC(=O)C(CC(C)C)NC(=O)C(CCN)NC1=O)C(C)O (centres undefined) ({Heptanoyl(6-Me)}-[Dab]T[Dab][Dab][Dab]L[X3][Dab][Dab]T; lactam 4-C; configuration not given here)	68.1% (inactive)	75.2%
CCCOc1ccc(/C=C2\SC(=O)NC2=O)cc1	54.3% (inactive)	111%
CCN(CC)C(=O)c1ccc(Nc2nc(OCC3CCCCC3)c3[nH]cnc3n2)cc1	41.1% (inactive)	89.4%
COC1=C[C@]23CCCN2CCc2cc4c(cc2[C@]3(C)C1OC(=O)[C@@](O)(CCCC(C)(C)O)CC(=O)O)OCO4 (some centres undefined)	-0.16% (inactive)	37.5%
OCC(O)CCO/N=C1/C(c2c(O)[nH]c3ccccc23)=Nc2ccccc21 (centres undefined)	25.4% (inactive)	80.9%
COc1ccc(S(=O)(=O)Nc2ccccc2CN(C)C/C=C/c2ccc(Cl)cc2)cc1	36.4% (inactive)	93.6%
O=C(Nc1cccc(Nc2nccc(Nc3cccc(C(F)(F)F)c3)n2)c1)C1CC1	36.9% (inactive) and 34.4% (inactive)	99.7% and 89.6%
CC(=O)NC1SCCC1=O (centres undefined)	139% (inactive)	87.1%
O=C1NC(=O)/C(=C/c2ccc3c(c2)OCO3)S1	37.6% (inactive)	63.8%
CC[C@H](CO)Nc1nc(NCc2ccccc2O)c2ncn(C(C)C)c2n1	34.4% (inactive)	146%
O=C(c1ccccc1)c1ccc(N2CCOCC2)cc1O	40.6% (inactive)	74.9%
CCOc1cc2ncnc(Nc3cccc(Br)c3)c2cc1OCC	50.2% (inactive)	132%
Cn1c(O)c(-c2[nH]c3ccccc3c2N=O)c2ccc(Br)cc21	27.7% (inactive)	171%
CC[C@@H](CO)Nc1nc(NCc2ccc(-c3ccccn3)cc2)c2ncn(C(C)C)c2n1	181% (inactive)	75.3%
O=C1NC(=NCc2cccs2)S/C1=C\c1ccc2ncccc2c1	27.7% (inactive)	96.3%
